Compound activity from PubChem.
IDE act: boosts human insulin-degrading enzyme activity in HEK cells; P14735; FAbeta-B cleavage, fluorescence polarization; 0% vehicle, 100% cell-free pure enzyme wells; activation, % at 5.96 µM; 0.073% of 340,000 active; AID 493087;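 active = activation above the mean of all tested compounds plus 3 SD, set per screening campaign, cut at about 17% in these data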
TLR4-MyD88 BLA: TLR4-MyD88 interaction inhibition in cells; O00206+Q99836; HeLa CL3-4 TLR4/MyD88 BLA complementation, FRET ratio; inhibition, % at 8.4 µM; 0.18% of 200,000 active; in the data active = inhibition above about 25%
TLR9-MyD88 block: blocks human TLR9 binding to MyD88; inhibition, % at 4.98 µM; 0.21% of 340,000 active; CHO BLA complementation TLR9-MyD88, CCF4 FRET ratio; AID 504734;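 active = inhibition above the mean over all tested compounds plus 3 SD, cut at about 21% in these data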
NOD2-RIPK2 inh: NOD2-RIPK2 protein interaction inhibition; CHO BLA complementation NOD2-RIPK2, CCF4 ratio; O43353; 0.38% of 360,000 active; inhibition, % at 4.98 µM; in the data active = inhibition above about 21%
IDE inh: inhibits human insulin-degrading enzyme in HEK cells; P14735; 0.41% of 320,000 active; inhibition, % at 5.59 µM; AID 434962; FAbetaB cleavage, fluorescence polarization;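 active = percent inhibition above the average of all tested compounds plus 3 SD, set per screening campaign, cut at about 16% in these data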;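 note: IDE supplied by intact live HEK cells; FP after avidin binding of uncleaved biotin substrate so inhibition keeps polarization high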
IDE inh confirm: confirmation of human insulin-degrading enzyme inhibitors in cells. inhibition, % at 5.59 µM. HEK cells, FAbetaB cleavage, fluorescence polarization. 51% of 1,200 active. shares compounds with IDE inh;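 active = mean inhibition across triplicate wells above the cutoff set by the earlier primary insulin-degrading enzyme screen, cut at about 16% in these data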
HEK293 tox: HEK cell cytotoxicity, counter-screen for IDE inhibitors; HEK293 cytotoxicity, ATP luminescence; shares compounds with IDE inh; 28% of 1,200 active; inhibition, % at 5.59 µM; AID 449730; in the data active = inhibition above about 22%
Hits are given with their value. Shown are actives, neighbours in structure and some others; about 0.87% of the full set was active somewhere.

Results for CC(=O)c1sc(N/N=C\c2ccc(Br)cc2)nc1C ?
IDE act: inactive; TLR4-MyD88 BLA: inactive; TLR9-MyD88 block: inactive; NOD2-RIPK2 inh: inactive; IDE inh: 37; IDE inh confirm: 76; HEK293 tox: inactive

How did CCN(CC)C(=O)Cn1c(C)c(/C=C/c2cc[n+](C)cc2)c2ccccc21 do in these assays?
IDE act: inactive; TLR9-MyD88 block: inactive; NOD2-RIPK2 inh: inactive; IDE inh: 26.3; IDE inh confirm: 24.4; HEK293 tox: inactive

What do the screens show for `Cc1ccccc1/C=N/Nc1ccnc2cc(Cl)ccc12`?
IDE act: inactive; TLR4-MyD88 BLA: inactive; TLR9-MyD88 block: inactive; NOD2-RIPK2 inh: inactive; IDE inh: inactive

What do the screens show for `Cc1nnc(C)n1/N=C/c1c(O)ccc2ccccc12`?
IDE act: inactive; TLR9-MyD88 block: inactive; NOD2-RIPK2 inh: inactive; IDE inh: inactive

How did CCOC(=O)CC1C(=O)NCCN1C(=O)c1ccc(C)cc1 (configuration not stated) do in these assays?
IDE act: inactive; TLR9-MyD88 block: inactive; NOD2-RIPK2 inh: inactive; IDE inh: inactive

Results for Cc1nc2ccccc2c(=O)n1-c1ccc(NS(=O)(=O)c2ccc(F)cc2)cc1 ?
IDE act: inactive; TLR9-MyD88 block: inactive; NOD2-RIPK2 inh: inactive; IDE inh: 22.1; IDE inh confirm: inactive; HEK293 tox: inactive

What do the screens show for `O=c1cc2oc3cc(O)c(O)cc3c(-c3ccccc3O)c-2cc1O`?
IDE act: inactive; TLR9-MyD88 block: inactive; NOD2-RIPK2 inh: inactive

What do the screens show for `C=CCN1C=CC(=O)[C@@H](OC(=O)Nc2ccc(Br)cc2)[C@H]1c1ccccc1Br`?
IDE act: inactive; TLR9-MyD88 block: inactive; NOD2-RIPK2 inh: inactive

How did CCCN1C(=O)/C(=C/c2ccc(N3CCOCC3)cc2)NC1=S do in these assays?
IDE act: inactive; TLR4-MyD88 BLA: inactive; TLR9-MyD88 block: inactive; NOD2-RIPK2 inh: inactive; IDE inh: 16; IDE inh confirm: 31; HEK293 tox: inactive

What do the screens show for `O=c1oc2ccc(Br)cc2cc1-c1nc2ccccc2o1`?
IDE act: inactive; TLR4-MyD88 BLA: inactive; TLR9-MyD88 block: inactive; NOD2-RIPK2 inh: inactive; IDE inh: 20.3; IDE inh confirm: 73.3; HEK293 tox: inactive

What do the screens show for `O=S(=O)(c1ccc(SCc2cccc(Cl)c2)nc1)N1CCCC1`?
IDE act: inactive; TLR9-MyD88 block: inactive; NOD2-RIPK2 inh: inactive; IDE inh: 16.5; IDE inh confirm: 17.9; HEK293 tox: inactive

What do the screens show for `COc1ccc(-c2ccc(CN3C(CC(C)C)C(=O)N(Cc4cn(CCC5OCCCO5)nn4)CCS3(=O)=O)cc2)cc1OC` (configuration not stated)?
TLR9-MyD88 block: inactive; NOD2-RIPK2 inh: inactive

What do the screens show for `COc1ccc(OC)c(C2C=C(c3ccc(C)c(C)c3)Nc3nnnn32)c1` (configuration not stated)?
IDE act: inactive; TLR9-MyD88 block: inactive; NOD2-RIPK2 inh: inactive; IDE inh: inactive

Results for Cc1c(C(=O)C(=O)NCC2CCCO2)c2ccccc2n1C (configuration not stated) ?
IDE act: inactive; TLR4-MyD88 BLA: inactive; TLR9-MyD88 block: inactive; NOD2-RIPK2 inh: inactive; IDE inh: inactive

How did CCC1=NN2C(=N)/C(=C\c3ccc(SCc4ccco4)o3)C(=O)N=C2S1 do in these assays?
IDE act: inactive; TLR4-MyD88 BLA: inactive; TLR9-MyD88 block: inactive; NOD2-RIPK2 inh: inactive; IDE inh: 21.9; IDE inh confirm: inactive; HEK293 tox: inactive

What do the screens show for `CCCCCCCCN1C(=O)[C@H](CC(=O)N2CCCCC2)C[C@@]2(C(=O)OCC)CCCC=C12`?
NOD2-RIPK2 inh: inactive

What do the screens show for `Cc1cc(C)cc(C(=O)Nc2ccc(NC(=O)c3cccs3)cc2)c1`?
IDE act: inactive; TLR9-MyD88 block: inactive; NOD2-RIPK2 inh: inactive; IDE inh: 19; IDE inh confirm: inactive; HEK293 tox: inactive

Results for COc1cc(OC)c(/C=N/NC(=O)COc2cccc3cccnc23)c(OC)c1 ?
IDE act: inactive; TLR9-MyD88 block: inactive; NOD2-RIPK2 inh: inactive; IDE inh: inactive

What do the screens show for `CCOC(=O)C1(C)CCCCN1C(=O)c1ccoc1` (configuration not stated)?
NOD2-RIPK2 inh: inactive
